In PubChem BioAssay AID463173 (ICCB-Longwood Screening Facility, Harvard Medical School, 2010) one finds survival data, which are given here for 85 compounds.

The structures appear in SMILES notation. Screen size: about 52,000 compounds; about 4,300 (8.3%) were called active. The entries come from a sample that favours actives as a whole. Unmarked numbers belong to inactive results. No stated cut-off is given here; in the data, active means survival mostly below about 52% (no sharp cut-off); inactive means mostly above about 56%.

The assay deals with DeltatarO mutant. Briefly: growth inhibition of S. aureus wild type versus tarO mutant, primary screen, teichoic acid synthesis inhibitors, RN4220, OD600 (AID 463173). Particulars: OD600, 18 h, hits give low values, screened at 18.75 µg/mL (by protocol).
Turning to `COc1ccc(C(=O)Nc2nnc(C(C)C)s2)cc1OC`, the survival is 55%.

Consider `COc1ccccc1C(=O)Nc1c(C(=O)NC(C)(C)C)oc2ccccc12`, for which the survival was 99%.

As to `CCOCCCNC(=O)c1ccc(-c2nc(CS(=O)(=O)c3ccccc3)c(C)o2)cc1`, the survival is 66%.

As to `Cc1ccc(Cl)cc1N1CCN(C(=O)c2cc(S(=O)(=O)N3CCCC3)c[nH]2)CC1`, the survival was 88%.

Consider `COc1ccc(Nc2nc(Nc3ccc(OC)cc3OC)nc(N3CCOCC3)n2)c(OC)c1`, for which the survival was 14% (active).

With `COc1c(Cl)cc(Cl)cc1C(=O)Nc1cccc(-c2nc3ccccc3o2)c1C`, the survival was 109%.

As to `N#Cc1ccc(NC(=O)C2Cc3ccccc3CN2S(=O)(=O)c2ccc(F)cc2)cc1` (stereo not given), the survival was 54%.

`Cc1cc(Nc2cccc(C(F)(F)F)c2)nc2ccc(NC(=O)c3ccc(=O)[nH]c3)cc12`: the survival was 37% (active).

`COc1ccc(Cl)cc1S(=O)(=O)N1CCN(C(=O)c2cc(-c3ccc(Br)cc3)n[nH]2)CC1`: the survival was 47% (active).

`CSc1nnc2[nH]c(=O)cc(C)n12`: the survival is 69%.

In the case of `Cc1ccc(-c2nc3n(n2)C(c2ccccc2Cl)C=C(c2ccc(Cl)cc2)N3)cc1` (stereo not given), the survival was 95%.

On to `CCN(C(=O)c1ccc(C(=O)N(CC)c2ccccc2C)cc1)c1ccccc1C`, for which the survival was 68%.

Turning to `CC1(C)C(=O)N(CC(=O)Nc2cccc(F)c2)c2ccc(S(=O)(=O)N3CCCCC3)cc21`, the survival was 81%.

In the case of `CCCNC(=O)c1ccc(Cn2c(=O)c3cccn3c3cccnc32)cc1`, the survival is 52%.

With `O=C(Cn1c(=O)n(-c2ccccc2)c(=O)c2c3c(sc21)CCCC3)Nc1ccc(F)cc1`, the survival was 98%.

As for `Cc1ccc(N(C)C(=O)C2CCN(S(=O)(=O)c3cn(C)cn3)CC2)cc1`, the survival is 37% (active).

In the case of `O=C(C1CCCN(S(=O)(=O)c2cccc3nsnc23)C1)N1CCN(c2ccccc2Cl)CC1` (stereo not given), the survival was 107%.

Turning to `CCOc1ccc(-n2c(=O)c3c4c(sc3n(Cc3cc(=O)n5cc(Cl)ccc5n3)c2=O)CCC4)cc1`, the survival was 64% (active).

As to `Cc1cc(Nc2cc(Cl)ccc2C)n2nc(-c3ccccc3)nc2n1`, the survival was 49%.

For `Cc1ccc(-n2nc(C)c3c(C(=O)Nc4ccc(C)cc4Cl)cc(C)nc32)cc1`, the survival is 63%.

For `COc1ccc(-n2nc3ccc(NC(=O)c4cc5ccccc5o4)cc3n2)cc1Cl`, the survival was 159%.

In the case of `CCc1ccc(-c2cn3c(n2)sc2cc(C(=O)NCCc4ccc(OC)cc4OC)ccc23)cc1`, the survival was 59%.

With `O=C(Cn1cc(C(=O)C2CCCCC2)c2ccccc21)Nc1ccccc1Cl`, the survival is 76%.

As to `CN1CCN(C(CNC(=O)C(=O)Nc2ccccc2)c2ccc3c(c2)OCO3)CC1` (stereo not given), the survival was 67%.

Regarding `N#C/C(=C/c1ccc(Cl)cc1Cl)c1nc2ccccc2c(=O)[nH]1`, the survival is 70%.

In the case of `CC(C)COc1ccc(C(=O)N(Cc2ccc(N(C)C)cc2)Cc2ccco2)cc1`, the survival was 71%.

`COc1ccc(-c2nc3ccc(NS(=O)(=O)c4ccccc4)cc3o2)cc1`: the survival is 36% (active).

For the compound `COc1ccc(C(=O)Nc2ccc(NC(=O)c3ccco3)cc2)cc1OC`, the survival was 71%.

Turning to `CCC(=O)Nc1ccc(C(=O)Nc2c[nH]c(=O)[nH]c2=O)cc1`, the survival was 85%.

`COc1ccc2nc(N(Cc3cccnc3)C(=O)COc3ccccc3)sc2c1`: the survival was 90%.

For the compound `COc1ccc(NC(=O)c2ccco2)cc1NC(=O)c1cccc(F)c1`, the survival is 89%.

Turning to `COCCn1c(C)cc(O)c(C(c2cccc(F)c2)N2CCN(c3ccccc3)CC2)c1=O` (stereo not given), the survival was 93%.

`COc1ccc(C2CC(=O)c3c([nH]c(C(=O)OCCOc4ccccc4)c3C)C2)cc1OC` (stereo not given): the survival was 99%.

As for `COc1ccccc1CCNC(=O)C1CCN(c2nnc(C)c3c(C)n(-c4ccc(C)cc4)nc23)CC1`, the survival is 85%.

Turning to `COc1cc(/C=C(\C#N)C(=O)NCC2CCCO2)ccc1O` (stereo not given), the survival is 83%.

Take `CCc1ccc(-c2nn(CC(=O)NC3CCCC3)c3c2cnc2ccc(C)cc23)cc1`: the survival is 37% (active).

Turning to `Cc1ccc(NC(=O)c2cc3c(-c4ccccc4)nn(-c4ccccc4)c3s2)cc1`, the survival was 50%.

For the compound `Cc1ccc(-c2nc(CS(=O)(=O)CC(=O)N3CCN(c4cccc(C)c4C)CC3)c(C)o2)cc1`, the survival is 116%.

Consider `CCOC(=O)c1c(C)oc2ccc(N(C(=O)c3ccncc3)S(=O)(=O)c3ccc(F)cc3)cc12`, for which the survival was 28% (active).

In the case of `Cc1nc2nc(SCC(=O)NCCc3ccc(Cl)cc3)nn2c(C)c1Cc1ccccc1`, the survival is 46% (active).

Take `Nc1nc(=S)[nH]c2c1C1(CCCC1)Cc1ccccc1-2`: the survival was 99%.

`CCc1cccc(NC(=O)C2CCN(S(=O)(=O)c3cccc(-c4noc(C)n4)c3)CC2)c1`: the survival was 73%.

`COc1ccc(CCNCc2c(C(=O)O)c(C)n(Cc3c(F)cccc3Cl)c2C)cc1OC`: the survival is 121%.

Turning to `CCc1nc(C)cn1S(=O)(=O)c1ccc(Cl)c(Cl)c1OC`, the survival is 71%.

For `COc1ccc(CCNC(=O)CCc2c(C)nc3c(c(C)nn3-c3ccc(C)c(C)c3)c2C)cc1OC`, the survival is 57%.

In the case of `Cc1cc(-c2ccc(S(=O)(=O)NCc3ccccc3Cl)s2)on1`, the survival is 128%.

Consider `Cc1ccc(/C=C/c2onc(C)c2S(=O)(=O)N2CCC(C(=O)NCc3ccco3)CC2)cc1`, for which the survival is 74%.

Turning to `CNS(=O)(=O)c1cn(CC(=O)Nc2ccc(C)cc2C)cc1S(=O)(=O)NC`, the survival was 117%.

As for `Cc1ccc2[nH]c3c(=O)n(CC(=O)N(C)Cc4ccccc4)ncc3c2c1`, the survival was -1% (active).

For the compound `CC(C)(C)c1ccc(Cn2c(=N)n(CC(O)c3ccco3)c3ccccc32)cc1` (stereo not given), the survival was 5% (active).

With `COc1nnc(-c2ccc(N3CCCCC3)c(NC(=O)c3ccccc3)c2)c2ccccc12`, the survival is 0% (active).

With `CC(=O)c1ccc(NC(=O)COCc2cc(-c3ccc(F)cc3)on2)cc1`, the survival was 102%.

`COc1ccccc1CCNC(=O)Cc1c(C)c2ccc(O)cc2oc1=O`: the survival is 57%.

Consider `CCOc1ccc(C2CC(=O)Nc3cc4c(cc32)OCO4)cc1OC` (stereo not given), for which the survival was 120%.

Consider `COc1ccc2c(c1)c(=O)c(C(=O)c1ccc(C)c(C)c1)cn2CC(=O)Nc1ccc2c(c1)OCCO2`, for which the survival is 76%.

`Cc1ccc(C(=O)N(Cc2ccc(N(C)C)cc2)CC2CCCO2)cc1` (stereo not given): the survival is 50%.

Regarding `Cc1ccc(-c2nc(CS(=O)(=O)CC(=O)NCc3ccccc3Cl)c(C)o2)cc1`, the survival is 56%.

On to `COc1ccc(-c2nc(CS(=O)(=O)CC(=O)NCc3ccccc3Br)c(C)o2)cc1`, for which the survival is 41% (active).

Turning to `Cc1nc2c3ccccc3nc(NNC(=O)CCC(=O)N3CCN(c4ccccc4F)CC3)n2n1`, the survival is 79%.

`CC(=O)c1ccc(N2CCN(S(=O)(=O)c3ccc4c(c3)C(C)(C)C(=O)N4)CC2)cc1`: the survival was 64%.

Consider `CCc1ccccc1NS(=O)(=O)c1cc(Br)cc2c1N(C(=O)C1CC1)CC2`, for which the survival was 52% (active).

In the case of `CCOc1ccc(NC(=O)CSc2ncc3c(n2)-c2cc(Cl)ccc2N(C)S3(=O)=O)cc1`, the survival was 0% (active).

On to `Nc1nc(N)c(S(=O)(=O)c2ccccc2)c(Nc2ccc(F)cc2)n1`, for which the survival was 72%.

In the case of `COc1ccc(CNC(=O)CCCn2nc(C)c3sc4ccccc4c3c2=O)cc1OC`, the survival was 87%.

Turning to `O=C(Nc1ccc(-c2nc3cc(NC(=O)c4ccc(F)cc4)ccc3o2)cc1)c1ccc(F)cc1`, the survival was 75%.

Consider `CCCSc1nnc2c(n1)OC(CC)N(C(C)=O)c1ccccc1-2` (stereo not given), for which the survival was 62%.

For `Cc1ccc2nc(-c3ccc(NC(=O)COc4c(C)ccc(C)c4C)cc3)sc2c1`, the survival is 38% (active).

In the case of `CCCOc1ccc(CNC(=O)C(NS(=O)(=O)c2cccs2)C(C)C)cc1` (stereo not given), the survival is 77%.

Take `Cc1cc(NC(=O)C2CCCN(S(=O)(=O)c3cn(C)cn3)C2)ccc1Br` (stereo not given): the survival was 102%.

For `COc1ccc(C2c3c(-c4ccccc4O)n[nH]c3C(=O)N2Cc2ccco2)cc1` (stereo not given), the survival was 1% (active).

On to `CCc1ccc2oc(-c3ccc(C)c(NC(=O)Cc4ccccc4)c3)nc2c1`, for which the survival is 145%.

With `CC(C)OCCCn1c(=O)c2ccccc2n2c(-c3ccccc3)nnc12`, the survival is 105%.

Regarding `CCNc1nc2c(c(=O)n(C)c(=O)n2C)n1CC(O)COc1ccccc1` (stereo not given), the survival was 61%.

For `Cc1ccc(-c2cc3nccc(-c4cc([N+](=O)[O-])ccc4O)n3n2)cc1`, the survival is 29% (active).

On to `CC1CCN(S(=O)(=O)c2ccccc2)CC1`, for which the survival was 104%.

Consider `CCC(C)OC(=O)/C(C#N)=C\c1ccc(-c2cccc(C(F)(F)F)c2)o1` (stereo not given), for which the survival is 64%.

With `O=c1c2ccccc2nc(-c2ccccc2)n1CCCn1ccnc1`, the survival was 107%.

Consider `Cc1cc(C)cc(OCCn2c(C3CC(=O)N(c4ccccc4Cl)C3)nc3ccccc32)c1` (stereo not given), for which the survival is 85%.

For `CCOC(=O)c1cnc2ccc(OCC)cc2c1NCCN(C)C`, the survival was 95%.

As to `COc1ccc(-c2nc3sc(CCNC(=O)C(=O)Nc4ccc(OC)c(OC)c4)c(C)n3n2)cc1`, the survival was 84%.

`COc1ccc(CCN2C(=O)CN=C2Nc2ccc(F)cc2)cc1OC`: the survival is 78%.

`Cc1ccccc1CN1CCCN(CC(=O)Nc2c(C)cccc2C)S1(=O)=O`: the survival is 93%.

Turning to `Cc1ccc(-c2nc(CCNC(=O)C(=O)Nc3ccc(C)cc3C)cs2)cc1`, the survival is 66%.

For `COc1cccc(CNC(=O)Cn2c(=O)n3nc(-c4cccc(C)c4)nc3c3ccccc32)c1`, the survival was 93%.

For `CCOc1cc(-c2ccc(OC(=O)c3ccccc3Cl)c(OC)c2)cc(=O)c2c(C)oc(C)c12`, the survival is 69%.
